This is an account of results in ChEMBL document CHEMBL2218924, “A broad activity screen in support of a chemogenomic map for kinase signalling research and drug discovery” (Biochem J, 2013).

The target in test [1] is T1, Serine/threonine-protein kinase TBK1 (Homo sapiens) (UniProt Q9UHD2).
T1 sequence (whole entry): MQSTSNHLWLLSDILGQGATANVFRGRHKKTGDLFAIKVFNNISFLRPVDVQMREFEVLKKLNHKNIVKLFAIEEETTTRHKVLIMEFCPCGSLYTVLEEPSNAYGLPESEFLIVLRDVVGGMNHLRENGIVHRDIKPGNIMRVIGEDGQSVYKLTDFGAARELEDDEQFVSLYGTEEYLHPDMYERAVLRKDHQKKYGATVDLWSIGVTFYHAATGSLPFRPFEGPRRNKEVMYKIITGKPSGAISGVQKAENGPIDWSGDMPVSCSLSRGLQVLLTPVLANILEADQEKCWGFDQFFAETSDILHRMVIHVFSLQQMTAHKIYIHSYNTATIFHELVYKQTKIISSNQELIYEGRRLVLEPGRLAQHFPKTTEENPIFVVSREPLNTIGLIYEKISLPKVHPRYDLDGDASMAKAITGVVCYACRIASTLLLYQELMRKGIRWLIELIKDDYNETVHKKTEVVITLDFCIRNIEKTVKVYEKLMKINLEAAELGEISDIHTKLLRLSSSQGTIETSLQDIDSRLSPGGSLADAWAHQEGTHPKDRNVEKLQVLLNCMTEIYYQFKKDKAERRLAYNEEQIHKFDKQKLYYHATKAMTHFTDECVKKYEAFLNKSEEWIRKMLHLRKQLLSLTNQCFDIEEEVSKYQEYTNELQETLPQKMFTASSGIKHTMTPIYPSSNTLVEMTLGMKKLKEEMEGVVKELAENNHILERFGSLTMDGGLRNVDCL
The note with it: at 10 µM.

In test [2] the target is T2, TGF-beta receptor type-1 (Homo sapiens) (UniProt P36897).
T2 sequence (whole entry): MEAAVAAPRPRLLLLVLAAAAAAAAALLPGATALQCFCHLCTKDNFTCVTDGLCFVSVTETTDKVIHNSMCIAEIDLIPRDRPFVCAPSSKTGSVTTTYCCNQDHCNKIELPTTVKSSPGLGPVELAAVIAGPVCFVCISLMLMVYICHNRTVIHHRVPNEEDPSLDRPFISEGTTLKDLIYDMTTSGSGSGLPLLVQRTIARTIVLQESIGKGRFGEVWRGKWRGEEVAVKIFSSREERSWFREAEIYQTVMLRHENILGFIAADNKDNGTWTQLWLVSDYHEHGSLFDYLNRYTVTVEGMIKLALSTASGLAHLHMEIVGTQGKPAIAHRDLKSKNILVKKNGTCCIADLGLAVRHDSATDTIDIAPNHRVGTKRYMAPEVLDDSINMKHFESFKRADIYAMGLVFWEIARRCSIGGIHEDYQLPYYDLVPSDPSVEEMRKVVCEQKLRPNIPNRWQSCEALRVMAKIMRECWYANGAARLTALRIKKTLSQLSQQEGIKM
The note with it: at 1 µM.

Test [3] concerns the target T2, TGF-beta receptor type-1 (Homo sapiens). The settings on record: at 10 µM.
Test [4] has as its target Insulin-like growth factor 1 receptor (Homo sapiens) (UniProt P08069). The settings on record: at 1 µM.
The target is the same in test [5]. The settings on record: at 10 µM.
For test [6], the target named is T3, Inhibitor of nuclear factor kappa-B kinase subunit alpha (Homo sapiens) (UniProt O15111).
T3 sequence (whole entry): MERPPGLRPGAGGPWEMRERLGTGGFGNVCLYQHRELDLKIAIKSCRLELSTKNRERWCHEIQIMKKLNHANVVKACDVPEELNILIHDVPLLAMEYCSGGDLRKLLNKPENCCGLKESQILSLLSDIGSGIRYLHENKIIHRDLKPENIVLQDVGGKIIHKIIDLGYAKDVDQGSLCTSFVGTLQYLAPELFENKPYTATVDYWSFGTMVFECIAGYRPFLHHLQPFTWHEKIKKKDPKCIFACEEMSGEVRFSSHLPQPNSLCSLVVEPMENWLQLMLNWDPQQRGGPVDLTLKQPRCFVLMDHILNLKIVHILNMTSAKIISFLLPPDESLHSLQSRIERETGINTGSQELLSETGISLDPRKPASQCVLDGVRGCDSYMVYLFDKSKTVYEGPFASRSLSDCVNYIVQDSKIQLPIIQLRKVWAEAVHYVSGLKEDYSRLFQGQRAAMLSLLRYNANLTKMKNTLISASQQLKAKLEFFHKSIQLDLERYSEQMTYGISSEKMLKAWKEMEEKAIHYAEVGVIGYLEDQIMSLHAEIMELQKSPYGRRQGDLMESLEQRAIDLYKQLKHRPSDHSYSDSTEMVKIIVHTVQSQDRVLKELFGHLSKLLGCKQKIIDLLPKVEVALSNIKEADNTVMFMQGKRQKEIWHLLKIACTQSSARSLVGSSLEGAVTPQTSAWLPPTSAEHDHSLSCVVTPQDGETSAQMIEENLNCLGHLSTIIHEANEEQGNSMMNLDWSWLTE
The settings on record: at 1 µM.

In test [7] the target is T3, Inhibitor of nuclear factor kappa-B kinase subunit alpha (Homo sapiens). The settings on record: at 10 µM.
Test [8] has as its target T4, Inhibitor of nuclear factor kappa-B kinase subunit beta (Homo sapiens) (UniProt O14920).
T4 sequence (whole entry): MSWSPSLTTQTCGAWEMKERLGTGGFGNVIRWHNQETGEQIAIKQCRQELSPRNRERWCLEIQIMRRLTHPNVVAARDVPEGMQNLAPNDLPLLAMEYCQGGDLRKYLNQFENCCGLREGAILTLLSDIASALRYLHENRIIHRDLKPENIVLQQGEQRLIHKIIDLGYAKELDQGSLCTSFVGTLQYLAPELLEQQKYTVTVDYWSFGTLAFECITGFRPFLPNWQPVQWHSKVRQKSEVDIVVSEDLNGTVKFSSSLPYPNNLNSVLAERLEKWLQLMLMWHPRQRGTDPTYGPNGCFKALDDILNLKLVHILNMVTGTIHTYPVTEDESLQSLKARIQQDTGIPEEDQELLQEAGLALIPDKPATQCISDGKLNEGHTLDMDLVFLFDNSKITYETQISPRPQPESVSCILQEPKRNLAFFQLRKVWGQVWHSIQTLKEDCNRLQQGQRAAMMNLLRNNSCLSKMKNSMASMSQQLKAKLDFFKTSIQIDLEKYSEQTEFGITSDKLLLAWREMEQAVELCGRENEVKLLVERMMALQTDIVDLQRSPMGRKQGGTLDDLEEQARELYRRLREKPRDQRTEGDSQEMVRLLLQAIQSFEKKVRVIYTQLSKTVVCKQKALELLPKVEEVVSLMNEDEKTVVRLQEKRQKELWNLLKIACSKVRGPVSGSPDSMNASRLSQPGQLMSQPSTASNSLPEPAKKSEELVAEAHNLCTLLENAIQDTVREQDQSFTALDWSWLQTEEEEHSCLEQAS
The settings on record: at 1 µM.

Test [9] concerns the target T4, Inhibitor of nuclear factor kappa-B kinase subunit beta (Homo sapiens). The settings on record: at 10 µM.
The target of test [10] is Insulin receptor (Homo sapiens) (UniProt P06213). The settings on record: at 1 µM.
Insulin receptor (Homo sapiens), sequence (P06213 28-758 limits assumed): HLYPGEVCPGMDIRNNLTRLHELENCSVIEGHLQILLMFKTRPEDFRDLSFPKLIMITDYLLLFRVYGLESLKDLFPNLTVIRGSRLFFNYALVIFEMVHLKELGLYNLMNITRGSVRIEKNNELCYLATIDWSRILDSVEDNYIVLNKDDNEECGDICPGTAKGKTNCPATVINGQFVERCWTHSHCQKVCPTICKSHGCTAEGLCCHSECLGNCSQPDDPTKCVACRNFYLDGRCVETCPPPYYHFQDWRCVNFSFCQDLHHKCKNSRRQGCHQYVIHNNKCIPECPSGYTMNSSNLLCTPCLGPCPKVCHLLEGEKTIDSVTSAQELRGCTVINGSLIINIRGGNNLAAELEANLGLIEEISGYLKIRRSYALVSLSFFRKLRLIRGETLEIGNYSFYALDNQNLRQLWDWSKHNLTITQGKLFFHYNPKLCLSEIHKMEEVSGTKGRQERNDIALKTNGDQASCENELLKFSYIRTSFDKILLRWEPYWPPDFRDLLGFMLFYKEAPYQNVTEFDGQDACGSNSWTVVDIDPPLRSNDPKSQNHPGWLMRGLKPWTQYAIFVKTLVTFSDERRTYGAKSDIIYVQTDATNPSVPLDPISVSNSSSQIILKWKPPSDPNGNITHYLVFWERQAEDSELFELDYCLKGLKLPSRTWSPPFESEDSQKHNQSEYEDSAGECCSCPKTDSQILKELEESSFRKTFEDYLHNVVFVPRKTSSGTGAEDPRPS
Insulin receptor (Homo sapiens), sequence (P06213 763-1382 limits assumed): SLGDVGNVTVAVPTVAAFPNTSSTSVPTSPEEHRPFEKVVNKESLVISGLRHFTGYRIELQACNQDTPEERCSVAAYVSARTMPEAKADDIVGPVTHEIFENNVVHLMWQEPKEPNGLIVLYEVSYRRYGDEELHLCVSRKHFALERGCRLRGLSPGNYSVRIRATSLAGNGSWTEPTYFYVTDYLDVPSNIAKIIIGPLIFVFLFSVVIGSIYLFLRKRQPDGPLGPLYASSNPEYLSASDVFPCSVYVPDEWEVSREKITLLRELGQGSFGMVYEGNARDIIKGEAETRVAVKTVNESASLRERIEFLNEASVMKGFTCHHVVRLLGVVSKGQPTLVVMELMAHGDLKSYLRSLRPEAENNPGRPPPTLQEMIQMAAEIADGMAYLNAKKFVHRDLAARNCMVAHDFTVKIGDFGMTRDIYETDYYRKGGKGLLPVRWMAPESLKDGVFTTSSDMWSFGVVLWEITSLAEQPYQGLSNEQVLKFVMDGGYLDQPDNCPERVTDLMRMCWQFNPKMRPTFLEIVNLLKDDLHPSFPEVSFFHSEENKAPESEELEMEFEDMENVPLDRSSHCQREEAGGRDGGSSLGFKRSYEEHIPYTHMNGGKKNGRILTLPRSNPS

Insulin-like growth factor 1 receptor (Homo sapiens), sequence (P08069 31-736 limits assumed): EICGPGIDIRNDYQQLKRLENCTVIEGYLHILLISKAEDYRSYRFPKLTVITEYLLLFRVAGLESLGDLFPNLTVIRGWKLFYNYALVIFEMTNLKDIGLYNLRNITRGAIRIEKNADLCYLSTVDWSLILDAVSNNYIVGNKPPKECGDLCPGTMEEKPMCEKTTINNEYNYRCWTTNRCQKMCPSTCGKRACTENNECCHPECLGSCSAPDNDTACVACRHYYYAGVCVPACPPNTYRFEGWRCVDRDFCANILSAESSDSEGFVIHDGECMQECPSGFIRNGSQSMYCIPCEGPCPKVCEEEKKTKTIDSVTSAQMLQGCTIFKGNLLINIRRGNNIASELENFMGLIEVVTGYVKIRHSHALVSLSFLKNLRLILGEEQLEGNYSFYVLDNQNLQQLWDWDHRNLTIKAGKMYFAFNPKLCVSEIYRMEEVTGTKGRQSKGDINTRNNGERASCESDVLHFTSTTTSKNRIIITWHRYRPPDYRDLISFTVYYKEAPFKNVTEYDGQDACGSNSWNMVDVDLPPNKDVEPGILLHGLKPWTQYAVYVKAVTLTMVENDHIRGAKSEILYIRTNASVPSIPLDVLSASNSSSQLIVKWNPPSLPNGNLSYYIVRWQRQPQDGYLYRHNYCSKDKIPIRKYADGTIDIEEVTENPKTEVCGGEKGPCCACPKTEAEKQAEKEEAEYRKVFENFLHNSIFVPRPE
Insulin-like growth factor 1 receptor (Homo sapiens), sequence (P08069 741-1367 limits assumed): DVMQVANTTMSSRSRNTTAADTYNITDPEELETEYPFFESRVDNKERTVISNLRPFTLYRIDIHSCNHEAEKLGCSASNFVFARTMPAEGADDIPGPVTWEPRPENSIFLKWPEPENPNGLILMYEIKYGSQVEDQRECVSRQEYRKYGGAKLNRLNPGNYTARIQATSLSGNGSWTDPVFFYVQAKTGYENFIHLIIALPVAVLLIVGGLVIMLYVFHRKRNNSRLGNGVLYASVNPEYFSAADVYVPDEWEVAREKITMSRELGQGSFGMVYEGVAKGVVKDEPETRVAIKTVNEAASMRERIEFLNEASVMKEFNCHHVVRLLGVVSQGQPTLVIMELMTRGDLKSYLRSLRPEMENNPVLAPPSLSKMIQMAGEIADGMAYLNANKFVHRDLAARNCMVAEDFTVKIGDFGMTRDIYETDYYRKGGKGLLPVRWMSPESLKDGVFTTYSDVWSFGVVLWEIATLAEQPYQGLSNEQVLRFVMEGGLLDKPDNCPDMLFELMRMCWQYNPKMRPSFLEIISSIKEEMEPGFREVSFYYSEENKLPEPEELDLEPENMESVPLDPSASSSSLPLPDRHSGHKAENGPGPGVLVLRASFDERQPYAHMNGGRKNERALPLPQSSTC

Turning to `NC(=O)c1ccc2[nH]c(-c3ccc(Oc4ccc(Cl)cc4)cc3)nc2c1`, the residual activity was 60% in test [1]; 84% in test [2]; 85% in [3]; 89% in [4]; 85% in test [5]; 123% in [6]. Also, the residual activity in [7] amounted to 137%; in test [8], 108%; in test [9] it was 106%; in test [10] it was 102%.
